We go through twelve compounds from article PMC7826789 (International Journal of Molecular Sciences, 2021).

Regarding `COc1cc2ncn(-c3cc(OCc4ccncc4)c(C(N)=O)s3)c2cc1OC` [GSK336313], in the assay with PLK2, the Kinases covered entry is “PLK2”. Consider `CCn1c(-c2nonc2N)nc2cncc(CNC3CCNCC3)c21` [SB-747651A], for which the Kinases covered entry with PRK2 is “PRK2”. `O=C(c1ccc(-c2cc(-c3c[nH]nc3-c3ccccn3)ccn2)cc1)N1CCCC1` [GW792479]: the Kinases covered result in the assay on PIP4K2C is given as “PIP4K2C”.

Regarding `Cc1cc(NC(=O)c2cccc(NC(=O)/C=C/CN(C)C)c2)ccc1Nc1nccc(-c2cccnc2)n1` [JNK-IN-7], the Kinases covered result in the assay with PIP5K2C was “PIP5K2C”. Turning to `COc1cc2ncn(-c3cc(OCC4CCCO4)c(C(N)=O)s3)c2cc1OC` (stereo not drawn) [GSK204607], the Kinases covered result is “PLK1” with PLK1, “PLK2” in the assay with PLK2 and “PLK3” in the assay on PLK3. For the compound `Nc1nccc(-c2c(-c3ccc(F)cc3)ncn2C2CCN(Cc3ccccc3)CC2)n1` [SB-219980], in the assay on PIP4K2C, the Kinases covered result is listed as “PIP4K2C”. For `NCC1CNC(=O)c2cc3ccc(C(=O)Nc4cccnc4)cc3n2C1` (stereo not drawn) [BI00614644], the Kinases covered result with PIM3 was “PIM3”.

On to `CCCc1cc(N2CCCN(C)CC2)nc2sc3c(N)ncnc3c12` [BI00604564], for which, in the assay on PIP5K1C, the Kinases covered entry is on record as “PIP5K1C”. For the compound `CC(C)N1CC(=O)N(C)c2cnc(Nc3cccc(S(=O)(=O)CCN4CCOCC4)c3)nc21` [BI00009348], the Kinases covered entry is on record as “PIP5K1C” in the assay with PIP5K1C and “PIP5K2C” with PIP5K2C.

As to `O=C1Nc2ccc(I)cc2C1=Cc1cc(Br)c(O)c(Br)c1` [GW305074X], the Kinases covered result in the assay on PIM2 was “PIM2”.

For the compound `CCn1c(-c2nonc2N)nc2cncc(C(=O)N3CC[C@H](N)C3)c21.Cl` [SB-772077-B], the Kinases covered result in the assay on PIM1 is “PIM1”. Take `C[C@@H](Oc1cc(-n2cnc3ccc(CN4CCN(C)CC4)cc32)sc1C(N)=O)c1ccccc1C(F)(F)F` [GSK461364]: the Kinases covered result in the assay on PLK1 was “PLK1”.
